This note sets out measurements from PubChem BioAssay (NCI).

Experiment in all cases: NCI-60 one-dose screen, 48 h (100 = growth as untreated, 0 = no growth, -100 = all killed)
Details in all cases: 10 µM

For test [1], the system named is NCI-H23 lung.
The subject of test [2] is NCI-H226 lung.
In test [3] the test system is NCI-H322M lung.
For test [4], the system named is HOP-62 NSCLC.
The subject of test [5] is NCI-H460 lung.
Test [6] has as its system HOP-92 NSCLC.
The test system of test [7] is NCI-H522 lung.
Test [8] relates to 786-0 renal.
Test [9] concerns COLO 205 colon.
The test system of test [10] is K-562 leukemia.
The subject of test [11] is MALME-3M melanoma.
For test [12], the system named is MDA-MB-231 breast.
In test [13] the test system is SF-268 CNS.
In test [14] the test system is SF-295 CNS.
Test [15] relates to SF-539 CNS.
Test [16] has as its system UACC-257 melanoma.
Test [17] deals with M14 melanoma.
Test [18] has as its system A549/ATCC NSCLC.
Test [19] has as its system DU-145 prostate.
Test [20] relates to RXF 393 renal.

Each structure is given as a SMILES string. This is part of a sample that, as a whole, favours compounds with a hit. Of some 83,000 tested, about 20% had one in any assay.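 Growth was measured after 48 h exposure to one concentration of compound in 96-well plates. Values under 10 count as active.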 Unmarked numbers belong to inactive results. Calls of active or inactive are those of the source.

Turning to `CN(C)c1ccc(CNC(C(=O)c2ccccc2)c2ccccc2)cc1` (centres undefined), the growth in test [1] is 98.5%; in [2], 101%; in [3] it was 92.8%; in test [4], 75.5%; in [5], 110%; in [6], 78.9%. For the same compound, the growth in [7] was 85.4%; in [8] it was 109%; in [9] it was 113%; in test [10], 94.8%; in test [11], 94.2%; in [12] it was 107%. The growth was 96.9% in test [13]; 98.1% in test [14]; 111% in test [15]; 94.9% in test [16]; 114% in [17].

`CCOC(=O)C1=C(Nc2ccc(Br)cc2)C(=O)N(CC)C1`: the growth was 98.8% in test [1]; 86.3% in [2]; 95.6% in test [3]; 85.9% in test [4]; 107% in test [5]; 48.3% in [6]. Besides, the growth in test [18] was 98.8%; in [8], 91.4%; in [9], 108%; in [19], 107%; in test [10] it was 106%; in test [11] it was 101%. The growth in test [12] is 81.8%; in test [20], 92.9%; in test [13], 96.8%; in [14], 87%; in test [15], 84.9%; in [17], 110%.

In the case of `O=C(Nc1ccccc1C(=O)NCC1CC1)c1cccs1`, the growth in test [1] was 109%; in [2], 88.1%; in [3], 126%; in test [4], 103%; in [5], 105%; in test [6], 71.6%. Besides, the growth is 102% in [18]; 101% in test [8]; 116% in [9]; 118% in [19]; 103% in test [10]; 131% in test [11]. The growth was 97.1% in test [12]; 98.9% in test [20]; 113% in test [13]; 86.5% in [14]; 101% in test [15]; 103% in test [17].

Turning to `CN(C)c1ccc(C(c2ccc(O)cc2)c2ccc(N(C)C)cc2)cc1`, the growth is 104% in [1]; 92.9% in test [2]; 98.4% in test [3]; 99.7% in [4]; 98.6% in [5]; 90.9% in test [6]. Further, the growth in test [7] is 81.1%; in test [8] it was 105%; in [9] it was 101%; in test [19] it was 101%; in test [10] it was 49.9%; in test [11], 91.5%. For the same compound, the growth is 87.3% in test [12]; 112% in test [20]; 92.1% in test [13]; 103% in test [14]; 104% in test [15]; 89.3% in [17].

For the compound `CCCCOC(OCCCC)c1ccccc1`, the growth in [1] was 95%; in test [2], 107%; in test [3], 104%; in test [4] it was 117%; in [5], 109%; in [6], 101%. Moreover, the growth in [18] is 91.4%; in test [8], 105%; in [9] it was 112%; in test [19], 112%; in [10], 107%; in test [11] it was 132%. For the same compound, the growth in test [12] is 112%; in test [20] it was 128%; in [13] it was 96.5%; in [14], 111%; in test [15] it was 91.8%; in test [16], 109%. Further, in test [17], the growth was 113%.

Regarding `COc1cccc(Sc2ccc([N+](=O)[O-])c3no[n+]([O-])c23)c1`, the growth in [1] was 68.8%; in test [2], 85.3%; in [3], 88.7%; in test [4] it was 103%; in test [5], 95.7%; in [6], 3.91% (active). The growth in test [7] was -19.9% (active); in [18], 84%; in test [19], 67.3%; in test [10], 8.93% (active); in [11] it was 27.7%; in test [12], 74.2%. The growth is -54% (active) in test [20]; 62.6% in test [13]; 95.9% in [14]; 95.4% in [15]; 96.7% in test [16]; 72.1% in test [17].

For `C=CC[N+](C)(C)C`, the growth was 103% in test [1]; 93.6% in test [2]; 108% in test [3]; 107% in test [4]; 104% in test [5]; 86% in test [6]. Also, the growth in test [18] was 100%; in [8] it was 102%; in test [9], 120%; in test [19], 120%; in [10], 102%; in test [11] it was 98.8%. The growth in [12] is 108%; in [20] it was 100%; in test [13], 112%; in test [14] it was -10.9% (active); in test [15], 98.1%; in test [16], 101%. Further, the growth in test [17] is 107%.

As for `Oc1ccc(Cc2ccccc2)c2cccnc12`, the growth in test [1] is 7.91% (active); in test [2], 75.7%; in test [3], -2.54% (active); in test [4] it was 18.3%; in test [5], 0.164% (active); in [6] it was -0.901% (active). Also, the growth was 16.2% in test [18]; -1.42% (active) in test [8]; 96.5% in test [9]; 28.9% in test [19]; 13.3% in test [10]; -0.436% (active) in [11]. Moreover, the growth was 31% in [12]; 14.6% in test [20]; 20% in test [13]; 32.4% in test [14]; 11.8% in test [15]; 1.27% (active) in test [16]. For the same compound, in [17], the growth was -29.8% (active).

On to `Cc1cc(C(O)(c2ccc(Nc3ccccc3)cc2)c2ccc(Nc3ccc(S(=O)(=O)O)cc3)cc2)ccc1N` (centres undefined), for which the growth in [1] is 8.07% (active); in test [2], 28.9%; in test [3] it was 25%; in test [4], 53.5%; in test [5], -39.3% (active); in [6], -23.8% (active). Besides, the growth in [7] was -45.8% (active); in [8] it was -1.27% (active); in test [9] it was -71% (active); in test [19], 11.7%; in test [10], 8.74% (active); in [11] it was -47.6% (active). Further, the growth in test [12] was -51.5% (active); in test [20], -61.8% (active); in [13], 14.8%; in test [14] it was 5.34% (active); in [15], -63.9% (active); in test [17], -42.6% (active).
